Compound activity as filed in PubChem.
MPTP inh: mitochondrial permeability transition pore inhibitors, primary screen, biochemical, isolated mouse mitochondria, absorbance | inhibition, % at 10 µM | actives 1.4% (n = 360,000) | Ca2+ swelling absorbance, 30 min;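 active = inhibition of 50% or more, scaled per plate between neutral and stimulator controls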;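 note: 0% = DMSO wells given calcium and 100% = 1 mM EGTA wells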
TIM10 inh: growth inhibitors of isogenic TIM10 control yeast, primary screen, counter-screen for tim10-1 yeast inhibitor project, luminescence, uHTS; AID 463195, 2010; inhibition, % at 10 µM; S. cerevisiae TIM10 strain growth, BacTiter-Glo luminescence, 24 h; actives 1.4% (n = 330,000);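 active = inhibition of 40% or more at the single tested concentration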;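 note: wild-type TIM10 isogenic control strain grown at permissive 25 °C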
tim10-1 inh: growth inhibitors of tim10-1 mutant yeast, primary screen, luminescence, uHTS; inhibition, % at 20 µM; actives 2.2% (n = 330,000); S. cerevisiae tim10-1 ts strain growth, BacTiter-Glo, 24 h;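 active = inhibition of at least 40%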;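 note: mutant grown at 25 °C; 0% = DMSO wells with yeast and 100% = wells holding no yeast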
tim23-1 inh: growth inhibitors of tim23-1 mutant yeast, primary screen, luminescence, uHTS | actives 1.3% (n = 330,000) | S. cerevisiae tim23-1 growth, BacTiter-Glo luminescence, 24 h | AID 463212, 2010 | inhibition, % at 20 µM;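 active = growth inhibition of the mutant yeast at or above 50%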;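 note: temperature-sensitive mutant grown at 25 °C; plate controls were DMSO-treated mutant yeast for no effect and medium wells lacking yeast for full effect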
Mdm2 MdmX PPI: inhibitors of human Mdm2-MdmX association, primary screen, cell-based, luminescence, split luciferase, SaOS-2, uHTS; Protein Mdm4 (Homo sapiens) + E3 ubiquitin-protein ligase Mdm2 (Homo sapiens), …; SaOS-2 split-luciferase Mdm2/MdmX complementation; inhibition, % at 8 µM; actives 3% (n = 330,000); AID 485346, 2010;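 active = inhibition of at least 50% at 8 µM in the primary screen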
Target sequence (O15151 whole entry, looked up): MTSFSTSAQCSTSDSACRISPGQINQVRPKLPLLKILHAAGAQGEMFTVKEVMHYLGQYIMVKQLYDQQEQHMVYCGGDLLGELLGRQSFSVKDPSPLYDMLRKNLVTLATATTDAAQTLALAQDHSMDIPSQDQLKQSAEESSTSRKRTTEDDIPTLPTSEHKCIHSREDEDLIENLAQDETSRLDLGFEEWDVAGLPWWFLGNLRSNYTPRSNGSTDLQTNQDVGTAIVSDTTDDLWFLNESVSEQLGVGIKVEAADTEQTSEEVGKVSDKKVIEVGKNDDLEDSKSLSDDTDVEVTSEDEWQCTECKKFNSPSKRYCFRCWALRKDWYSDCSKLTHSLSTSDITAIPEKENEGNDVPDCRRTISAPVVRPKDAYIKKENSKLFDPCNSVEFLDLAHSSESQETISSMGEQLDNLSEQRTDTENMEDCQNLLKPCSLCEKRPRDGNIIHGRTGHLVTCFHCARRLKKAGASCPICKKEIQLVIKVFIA
Target sequence (Q00987 whole entry, looked up): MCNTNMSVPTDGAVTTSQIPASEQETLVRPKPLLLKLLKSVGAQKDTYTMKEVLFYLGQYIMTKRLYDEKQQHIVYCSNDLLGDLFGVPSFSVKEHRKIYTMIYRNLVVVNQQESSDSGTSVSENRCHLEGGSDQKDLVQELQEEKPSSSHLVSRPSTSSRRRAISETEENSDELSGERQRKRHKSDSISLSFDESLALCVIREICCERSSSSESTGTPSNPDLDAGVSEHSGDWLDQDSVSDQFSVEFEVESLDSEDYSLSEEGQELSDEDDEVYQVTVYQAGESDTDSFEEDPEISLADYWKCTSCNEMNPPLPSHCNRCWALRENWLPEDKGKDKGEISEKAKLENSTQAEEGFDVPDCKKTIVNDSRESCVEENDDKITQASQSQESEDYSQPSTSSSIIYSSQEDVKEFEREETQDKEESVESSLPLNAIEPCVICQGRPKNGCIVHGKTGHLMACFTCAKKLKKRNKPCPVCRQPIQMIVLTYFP
Mdm2-MdmX conf: Mdm2-MdmX complex disruptors, retested hits, confirmation, luminescence, single concentration; inhibition, % at 8 µM; AID 489028, 2010; Mdm2-MdmX binding, luminescent assay; shares compounds with Mdm2 MdmX PPI; actives 55% (n = 10,000); in the data active = inhibition above about 40%
Full FLuc ctr: full-length luciferase signal inhibition, confirmation, counter-screen for Mdm2/MdmX interaction inhibitor project, cell-based, single concentration, SaOS-2. shares compounds with Mdm2 MdmX PPI. SaOS-2 full-length luciferase counterscreen, luminescence. inhibition, % at 8 µM. actives 77% (n = 6,200);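 active = mean inhibition at 8 µM reaching about 37%, which flags the compound as non-specific, limit read from the data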;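 note: p53-null SaOS-2 cells with luciferase driven by a doxycycline-inducible promoter; compound on cells about two nights before reading with doxycycline added after day one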
Numbers without * were called inactive; . = not tested or not shown. Rows were chosen to be rich in hits. Some 6.3% of all compounds tested hit in one or more screens of this group.

SMILES | MPTP inh | TIM10 inh | tim10-1 inh | tim23-1 inh | Mdm2 MdmX PPI | Mdm2-MdmX conf | Full FLuc ctr
CC1(C)Cc2c(sc(NC(=O)c3ccc(C(=O)c4ccccc4)cc3)c2C(N)=O)C(C)(C)N1 | 1 | 21 | 20 | 34 | 73* | 57* | 34
Cc1ccc(NC(=O)c2cc3ccccc3oc2=O)cc1S(=O)(=O)N(C)C | 2 | -24 | -15 | -17 | 89* | 94* | 26
Cn1nnnc1SCC(=O)N1CCN(S(=O)(=O)c2ccc(Cl)cc2)CC1 | -2 | 7 | 7 | 1 | 70* | -8 | .
COc1cc2c3nnc(-c4ccccc4)c-3cn(Cc3ccccc3F)c2cc1OC | . | 9 | 8 | -5 | 84* | 53* | 40*
Cc1cc(C)cc(NC(=O)/C(C#N)=C/c2cn(CC(=O)NCc3ccco3)c3ccccc23)c1 | 3 | 11 | 4 | 7 | 95* | 28 | .
CCC(=O)Oc1ccc2ccccc2c1CNC(=O)c1ccccc1 | 5 | 2 | 24 | 23 | 55* | 19 | .
COC(=O)c1cc(=O)n(CCc2ccccc2F)c(=Nc2ccc(F)c(Cl)c2)s1 | 5 | 2 | 8 | 9 | 73* | 13 | .
COc1ccc2c(c1)C(C)=CC(C)(C)N2S(=O)(=O)c1ccc(C)cc1 | 1 | 33 | 12 | 17 | 63* | 67* | 96*
CCc1nc2ccc(C(=O)N(C)C(C)C)cn2c1N(CC)Cc1cccc(Br)c1 | 0 | . | . | . | . | . | .
CCOC(=O)C(C)Oc1cccc2c(=O)n(CC(=O)NCc3ccc4c(c3)OCO4)ccc12 (centres undefined) | -1 | 8 | 7 | 12 | 54* | 59* | 57*
Cc1nc(N2CCCCC2)sc1C(=O)c1ccc(Cl)c([N+](=O)[O-])c1 | . | 24 | 18 | 36 | 69* | 24 | .
CCc1[nH]nc(C(=O)NC2CCCc3c2cnn3-c2cc(C)cc(C)c2)c1C (centres undefined) | 1 | 13 | 29 | 24 | 76* | 81* | 95*
O=c1c2ccccc2nc(COc2ccccc2)n1/N=C/c1ccc(O)cc1O | 2 | 33 | 23 | 29 | 66* | 58* | 31
Cc1ccc(CN2C(=O)c3ccccc3Sc3ccc(C(=O)NCCN4CCOCC4)cc32)cc1 | -1 | 12 | 0 | -5 | 52* | 54* | 69*
Nc1nccc(NCCSCc2ccccc2)n1 | 0 | . | . | . | . | . | .
CC1=C(C(=O)N(C)C)CC(CC(=O)NC2CCCCC2)C(=O)N1CCCN1CCCC1=O (centres undefined) | 1 | . | . | . | . | . | .
COCCNC(=O)C1(C)CCN(C(=O)c2sccc2C)C1 (centres undefined) | 0 | . | . | . | . | . | .
COc1cc(/C=C/c2ccc3cccc(O)c3n2)cc(Br)c1OC | 2 | 26 | 33 | 24 | 93* | 11 | .
C(=C\c1ccccc1)/CN1CCN(C(CCc2ccccc2)c2nnnn2C2CCCC2)CC1 (centres undefined) | 3 | . | . | . | . | . | .
C[C@H]1CN([C@@H](C)CO)S(=O)(=O)c2ccc(-c3ccccc3)cc2O[C@H]1CN(C)C(=O)C1CCC1 | 0 | . | . | . | . | . | .
OC(CNCCc1ccccc1)COc1ccc(OCC(O)CNCCc2ccccc2)cc1 (centres undefined) | -4 | -9 | -20 | -11 | 99* | 76* | 47*
COc1ccc(NC(=O)c2cc(-c3cc(F)ccc3OC(C)C)n[nH]2)c(C)c1 | -1 | . | . | . | . | . | .
CCC(C)C(N)C(=O)N1CCCC1C(=O)NC(C(=O)O)C(C)CC (centres undefined) | -2 | . | . | . | . | . | .
O=C(c1cccs1)N1C[C@H](O)[C@@H](n2cc(-c3ccc(F)cc3)nn2)C[C@@H]1c1ccccc1 | -1 | . | . | . | . | . | .
O=C(Nc1cccc(-c2csc(Nc3ccc(Cl)cc3)n2)c1)c1cc([N+](=O)[O-])cc(C(F)(F)F)c1 | 7 | -7 | 25 | 16 | 85* | 28 | .
SMILES | MPTP inh | TIM10 inh | tim10-1 inh | tim23-1 inh | Mdm2 MdmX PPI | Mdm2-MdmX conf | Full FLuc ctr
COCCn1c(C)cc(C(=O)COC(=O)c2cccc(O)c2)c1C | 2 | -4 | 16 | 20 | 74* | 85* | 71*
COc1ccc(Cl)cc1C(=O)CSc1nnnn1C1CCCC1 | 0 | 19 | 35 | 41 | 6 | . | .
CCCCC(=O)NC(c1ccc(Cl)cc1Cl)c1ccc2cccnc2c1O (centres undefined) | 7 | -65 | 2 | -4 | 77* | 87* | 51*
Cc1[nH]c(C(=O)N/N=C/c2ccc(C(=O)O)cc2)c(C)c1C(=O)N/N=C/c1ccc(C(=O)O)cc1 | 2 | 11 | 8 | 18 | 0 | . | .
COC(=O)c1ccc(Cl)c(NS(=O)(=O)c2ccc3c(c2)OCCO3)c1 | 1 | 11 | 15 | 16 | 53* | 47* | 55*
COc1ccc(C(C)(NC(C)=O)c2nc(-c3ccc(F)cc3OC)cs2)cc1 (centres undefined) | 0 | . | . | . | . | . | .
CCOC(=O)N1CCN(C(=O)c2cc(-c3ccncc3)nc3ccccc23)CC1 | 3 | 2 | 1 | 13 | 57* | 66* | 55*
COC1OC2COC(c3ccccc3)OC2C(OC(C)=O)C1OC(C)=O (centres undefined) | -1 | . | . | . | . | . | .
CCOc1ccc(NC(=S)Nc2ccc(OCC)cc2)cc1 | 1 | 36 | 21 | -2 | -7 | . | .
O=C(Nc1ccc(Cl)cc1)N1CCCN(Cc2ccc(F)cc2)C1 | 2 | 0 | 12 | -5 | 53* | 29 | .
CCS(=O)(=O)N1CCN(c2ncnc3sc(C)c(C)c23)CC1 | 0 | -3 | 12 | 9 | 25 | . | .
COc1ccc(/C=C/c2ccc3cccc(O)c3n2)c(OC)c1OC | 1 | 24 | 20 | 23 | 100* | 18 | .
COc1ccc(NS(=O)(=O)c2cc(NC(=O)c3ccc(=O)[nH]n3)ccc2C)cc1 | -1 | 20 | 11 | 9 | 52* | 46* | 65*
c1ccc(COc2ccccc2CNC23CC4CC(CC(C4)C2)C3)cc1 | 11 | 4 | -1 | -68 | 96* | 70* | 59*
O=C(c1[nH]c(C(F)(F)F)nc1-c1ccccc1)N1CCN(c2ncccn2)CC1 | 0 | . | . | . | . | . | .
COc1cc2nc(NC(=O)c3ccc(Cl)cc3)sc(=O)c2cc1OC | 2 | -4 | -8 | -2 | 69* | 24 | .
COc1ccc(-c2cc(C(=O)NNC3=NCCC3)c3c(C)nn(-c4ccccc4)c3n2)cc1 | 0 | 31 | 34 | 22 | 69* | 56* | 34
COc1ccc(CNC(=O)COC(=O)c2ccccc2OCC(=O)Nc2ccc(SC(F)F)cc2)cc1 | 1 | -20 | -11 | -8 | 99* | 16 | .
COc1ccc(C(=O)NNC2=C(C(=O)C(F)(F)F)CCC2)cc1 | 49 | 20 | 14 | 18 | 68* | 38 | 97*
O=C(CC1c2ccccc2C=C(c2ccsc2)N1c1ccc(-c2cccnc2)cc1)C1CC1 (centres undefined) | 1 | . | . | . | . | . | .
